Assay results taken from PubChem BioAssay (EPA / NIEHS).
Records with an inconclusive call do not appear. Calls of active or inactive are those of the source. How the source made its calls: active means hit-call score of the fitted dose curve at least 0.9, where 1 is the maximum; inconclusive means response in the unintended direction; inactive means score below 0.9.

Test: Tanguay_ZF_120hpf_TRUN_legacy: (Legacy) Oregon State University Tanguay Lab 120 Hour Post-fertilization zebrafish Assay for Truncated Body (AID 2283655)
Experimental: Tanguay_ZF_120hpf_legacy is a whole embryo, multiplexed endpoint assay using zebrafish larvae exposed for 120 hours post fertilization on a 96-well plate.Tanguay_ZF_120hpf_TRUN_legacy is one of one assay component(s) measured or calculated from the Tanguay_ZF_120hpf_legacy assay. It is designed to make measurements of zebrafish development as detected with brightfield microscopy of developing zebrafish embryos.Data from the assay component Tanguay_ZF_120hpf_TRUN_legacy was analyzed into 1 assay endpoints. This assay endpoint, Tanguay_ZF_120hpf_TRUN_legacy, was analyzed in the positive analysis fitting direction relative to DMSO as the negative control and baseline of activity. Using a type of morphology reporter, gain-of-signal activity can be used to understand changes in developmentals as they relate to the whole embryo. To generalize the intended target to other relatable targets, this assay endpoint is annotated to the zebrafish development intended target family, where the subfamily is embryonic morphogenesis.
Zebrafish husbandry: Tropical 5D wild-type adult zebrafish were housed in at an approximate density of 1000 per 100 gallon tank at the Sinnhuber Aquatic Research Laboratory, Oregon State University, Corvallis, OR. Each tank was kept at standard laboratory conditions of 28C on a 14-h light/10-h dark photoperiod in fish water consisting of reverse osmosis water supplemented with a commercially available salt (Instant Ocean). Spawning funnels were placed into the tanks the night prior, and embryos were collected and staged. To increase bioavailability, the chorion was enzymatically removed using pronase (63.6mg/ml, >/= 3.5U/mg, Sigma-Aldrich: P5147) at 4 hours post fertilization (hpf) using a custom automated dechorionator.Chemical exposures: Six hpf dechorionated embryos were placed 1 embryo per well in a 96-well plate prefilled with 90 ul of EM using automated embryo placement systems (AEPS). Ten microliters of each row of dilution plate 2 was added to 2 exposure plates. The final DMSO concentration used was 0.64% (vol/vol). Thirty-two embryos were also exposed to 5uM trimethyltin chloride (positive control). Plates were sealed to prevent evaporation and foil covered to reduce light exposure and kept in a 28C incubator. Embryos were statically exposed until 120 hpf. At 24 hpf, embryos were assessed for photomotor response using a custom photomotor response analysis tool (PRAT) and for developmental toxicity endpoints (MO24: mortality at 24 hpf, DP: developmental progression, SM: spontaneous movement, and NC: notochord distortion). At 120 hpf, locomotor activity was measured using Viewpoint Zebralab and assessed for 18 endpoints. Zebrafish acquisition and analysis program (ZAAP), a custom program designed to inventory, acquire, and manage zebrafish data, was used to collect developmental endpoints as either present or absent (i.e., binary responses were recorded). If mortality occurred for an embryo (at either 24 or 120 hpf), the non-mortality endpoints were not measured.

Row | SMILES | outcome | AC50
1 | CCCCSP(=O)(SCCCC)SCCCC | inactive | –
2 | CNC(=O)Oc1cccc2c1OC(C)(C)O2 | inactive | –
3 | Nc1nc(N)nc(NC2CC2)n1 | inactive | –
4 | CCC(=O)Nc1ccc(Cl)c(Cl)c1 | inactive | –
5 | CCOC(=O)CC(SP(=O)(OC)OC)C(=O)OCC (stereo not given) | inactive | –
6 | CCOP(=O)(SC(C)CC)N1CCSC1=O (stereo not given) | inactive | –
7 | CN(C)C(=O)Nc1cccc(C(F)(F)F)c1 | inactive | –
8 | COP(=O)(OC)OC(Br)C(Cl)(Cl)Br (stereo not given) | inactive | –
9 | CC(C)=CC1C(C(=O)OCN2C(=O)C3=C(CCCC3)C2=O)C1(C)C (stereo not given) | inactive | –
10 | CSC1=N[C@@](C)(c2ccccc2)C(=O)N1Nc1ccccc1 | inactive | –
11 | CC[C@H](C)[C@H]1O[C@]2(C=C[C@@H]1C)C[C@@H]1C[C@@H](C/C=C(\C)[C@@H](O[C@H]3C[C@H](OC)[C@@H](O[C@H]4C[C@H](OC)[C@@H](NC)[C@H](C)O4)[C@H](C)O3)[C@@H](C)/C=C/C=C3\CO[C@@H]4[C@H](O)C(C)=C[C@@H](C(=O)O1)[C@]34O)O2 | inactive | –
12 | CCOP(=S)(OCC)Oc1ccc([N+](=O)[O-])cc1 | inactive | –
13 | CCC(=NOC/C=C/Cl)C1=C(O)CC(C2CCOCC2)CC1=O (stereo not given) | inactive | –
14 | CC(COc1ccc(Oc2ccccc2)cc1)Oc1ccccn1 (stereo not given) | inactive | –
15 | CCOP(=O)(OCC)Oc1cc(C)nc(C(C)C)n1 | inactive | –
16 | CCNc1nc(Cl)nc(NC(C)(C)C#N)n1 | inactive | –
17 | CSc1nnc(C(C)(C)C)c(=O)n1N | inactive | –
18 | CCOP(=S)(OCC)SCCSCC | inactive | –
19 | CCOP(=O)(NC(C)C)Oc1ccc(SC)c(C)c1 (stereo not given) | inactive | –
20 | O=c1ccc(=O)[nH][nH]1 | inactive | –

Row | SMILES | outcome | AC50
21 | CNC(=O)ON=C(SC)C(=O)N(C)C | inactive | –
22 | CC(=NC#N)N(C)Cc1ccc(Cl)nc1 | inactive | –
23 | CCCOCC(=Nc1ccc(Cl)cc1C(F)(F)F)n1ccnc1 | inactive | –
24 | Cc1cc(C2CC2)nc(Nc2ccccc2)n1 | inactive | –
25 | CCCCOC(=O)[C@@H](C)Oc1ccc(Oc2ccc(C#N)cc2F)cc1 | inactive | –
26 | CCc1cccc(CC)c1N(COC)C(=O)CCl | inactive | –
27 | FC(F)C(F)(F)OCC(Cn1cncn1)c1ccc(Cl)cc1Cl (stereo not given) | – | 49.6 µM (active)
28 | CON=C(C(=O)OC)c1ccccc1CON=C(C)c1cccc(C(F)(F)F)c1 | inactive | –
29 | CCOP(=S)(OCC)OC(Cl)C(Cl)(Cl)Cl (stereo not given) | inactive | –
30 | N#CSCSC#N | inactive | –
31 | C=C(C)[C@H]1Cc2c(ccc3c2O[C@@H]2COc4cc(OC)c(OC)cc4[C@@H]2C3=O)O1 | inactive | –
32 | CNC(=O)ON=C(C)SC | inactive | –
33 | COc1cccc(C(=O)NN(C(=O)c2cc(C)cc(C)c2)C(C)(C)C)c1C | inactive | –
34 | CCOC(=O)COc1cc(-c2nn(C)c(OC(F)F)c2Cl)c(F)cc1Cl | inactive | –
35 | CN(C)[C@@H]1C(=O)C(C(N)=O)=C(O)[C@@]2(O)C(=O)C3=C(O)c4c(O)cccc4[C@@](C)(O)[C@H]3[C@H](O)[C@@H]12 | inactive | –
36 | COP(=O)(NC(C)=O)SC (stereo not given) | inactive | –
37 | CCOP(=S)(OCC)Oc1cc(C)nc(C(C)C)n1 | inactive | –
38 | CCc1cnc(C2=NC(C)(C(C)C)C(=O)N2)c(C(=O)O)c1 (stereo not given) | inactive | –
39 | COP(=O)(OC)SCn1c(=O)oc2cc(Cl)cnc21 | inactive | –
40 | CC(C)N(C(=O)SCC(Cl)=C(Cl)Cl)C(C)C | inactive | –
